GC-B act: GC-B (human) receptor activation; hit rate 0.11% among 370,000; activation, % at 10 µM; AID 1920062; HEK293-GC-B cells, CNP EC30, cGMP TR-FRET; 0% at EC30 CNP, 100% saturating CNP; P20594;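 active means activation at 10 µM reaching about 35% in either raw or pattern-adjusted values, limit read from the data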
GC-A act: GC-A (human) enzyme activation. P16066. HEK293 GC-A cells, cGMP TR-FRET, EC30 ANP; 0% at EC30 ANP, 100% saturating ANP. activation, % at 10 µM. hit rate 0.14% among 370,000. AID 1671463; in the data active means activation above about 40%
ADAM17 inh: inhibitors of human ADAM17. P78536. recombinant ADAM17, EDANS/DABCYL FRET peptide cleavage. inhibition, % at 6.95 µM. hit rate 0.83% among 370,000;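 active means inhibition above the mean of compounds lying between control limits plus 3 SD, set per campaign, cut at about 8.5% in these data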;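 further: 0% = DMSO-only wells as the low control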
ADAM10 inh: inhibits human ADAM10. O14672. recombinant ADAM10, EDANS/DABCYL FRET peptide cleavage, 3 h. inhibition, % at 7 µM. hit rate 0.62% among 370,000. AID 720582;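 active means inhibition above a per-campaign cutoff equal to the mean of compounds falling between control-based bounds plus 3 SD, cut at about 20% in these data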;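 further: 0% = DMSO wells while the 100% control is not disclosed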
proKLK7 act: activators of human kallikrein-7 zymogen; P49862; purified proKLK7, EDANS-DABCYL substrate fluorescence; 100% is mature enzyme control, 0% vehicle; activation, % at 7 µM; hit rate 0.9% among 370,000;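 active means activation above the mean of all tested compounds plus 3 SD, computed per campaign excluding outliers beyond control limits, cut at about 13% in these data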
KLK7 act conf: proKLK7 activation, confirmation; activation, % at 7 µM; AID 686949; shares compounds with proKLK7 act; purified proKLK7, EDANS-DABCYL substrate fluorescence; scaled: vehicle 0, mature enzyme 100; hit rate 68% among 3,200;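 active means activation, as change over the incubation, above the mean of all tested compounds plus 3 SD, cut at about 13% in these data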
EDANS-DABCYL int: fluorescence interference counter-screen for KLK7 activators. shares compounds with proKLK7 act. EDANS-DABCYL substrate fluorescence interference, no enzyme, 4 h; solvent 0%, active enzyme control 100%. activation, % at 7 µM. hit rate 80% among 3,200. AID 686952;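 active means activation above the all-compound mean plus 3 SD, ignoring values outside control-based bounds, cut at about 4.8% in these data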;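 further: value is the 4 h activation minus the activation read at time zero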
K7 EDANS ctr: counter-screen for kallikrein-7 activators: EDANS-DABCYL interference, dose response; shares compounds with proKLK7 act; EDANS-DABCYL peptide fluorescence interference, no enzyme; EC50, µM; hit rate 20% among 250;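 active means compounds that raise the fluorescence signal in this interference counterscreen, with EC50 at or below 10 µM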;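 further: intact quenched peptide substrate alone read at 355 nm excitation and 520 nm emission; signal is fluorescence gain from T0 to T4 after four hours at room temperature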
* hit, by the source's call. An excerpt weighted towards active compounds, which were near 2.2% of everything screened.

COCCCn1c(-c2ccco2)nc2ccccc2c1=O was read as GC-B act 1, GC-A act 4, ADAM17 inh 0, ADAM10 inh -10 and proKLK7 act 0.
Screening CCCCCCCCN1C(=O)[C@@H](CC(=O)N2CCN(C(=O)c3ccco3)CC2)C[C@@]2(C(=O)OC)C1=C[C@H](C(C)C)O[C@@H]2C1CC1 returned GC-B act -5, GC-A act 0, ADAM17 inh 4, ADAM10 inh 13 and proKLK7 act 1.
`COC(=O)c1ccccc1-c1c2ccc(=N)cc-2oc2cc(N)ccc12` gave GC-B act 11, GC-A act 7, ADAM17 inh -1, ADAM10 inh -8, proKLK7 act 101*, KLK7 act conf 65* and EDANS-DABCYL int 86*.
For CC1(C)Oc2ccc(C(=O)N3CCCC3)cc2NC1=O the results were GC-B act 3, GC-A act 3, ADAM17 inh -2, ADAM10 inh 2 and proKLK7 act 0.
For COC(=O)Cc1c(C)c2cc(Cl)c(OC(=O)c3ccco3)cc2oc1=O the results were GC-B act -2, GC-A act 6, ADAM17 inh inactive, ADAM10 inh inactive, proKLK7 act 88*, KLK7 act conf 397* and EDANS-DABCYL int 432*.
CC[C@@]1(O)C(=O)OCc2c1cc1n(c2=O)Cc2cc3c(CN(C)C)c(O)ccc3nc2-1 was read as GC-B act 14, GC-A act 53*, ADAM17 inh -135, ADAM10 inh -494, proKLK7 act 60*, KLK7 act conf 70* and EDANS-DABCYL int 76*.
`CC(=O)Nc1cccc(-c2nc3ccc(NC(C)=O)cc3s2)c1` gave GC-B act 3, GC-A act 3, ADAM17 inh inactive, ADAM10 inh inactive, proKLK7 act 26*, KLK7 act conf 22* and EDANS-DABCYL int 21*.
For C=CC[C@@H](CC(=O)NCCO)C(=O)N[C@H](COC(=O)[C@@H](CC=C)Cc1ccc(F)cc1)Cc1c[nH]c2ccccc12 the results were GC-B act -2, GC-A act -5, ADAM17 inh 2, ADAM10 inh -13 and proKLK7 act 0.
Screening COc1ccc(O)cc1CN1CCN(c2ncc(Cc3ccccc3)cn2)CC1 returned GC-B act -14, GC-A act -9, ADAM17 inh 8, ADAM10 inh -7 and proKLK7 act 0.
O=C(O)c1cc2ccc3ccccc3c2oc1=O was read as GC-B act -3, GC-A act 0, ADAM17 inh inactive, ADAM10 inh inactive, proKLK7 act 31*, KLK7 act conf 79* and EDANS-DABCYL int 82*.
Screening CCC(C)NC(=O)c1cc2cc3ccc(OC)cc3nc2s1 (configuration not stated) returned GC-B act 6, GC-A act 10, ADAM17 inh inactive, ADAM10 inh inactive, proKLK7 act 30*, KLK7 act conf 3 and EDANS-DABCYL int 5.7*.
Screening CC(C)(C)NC(=O)C(c1cc2ccccc2o1)n1c(-c2ccc(-c3ccccc3)cc2)nc2ccccc21 (configuration not stated) returned GC-B act 21, GC-A act 30, ADAM17 inh -48, ADAM10 inh -265, proKLK7 act 25*, KLK7 act conf -73 and EDANS-DABCYL int -39.
For Cc1cccn2cc(-c3c[nH]c4ccccc34)nc12 the results were GC-B act -10, GC-A act -1, ADAM17 inh -221, ADAM10 inh inactive, proKLK7 act 16*, KLK7 act conf 6 and EDANS-DABCYL int 2.
For COCCn1c(N)c(C#N)c2nc3ccccc3nc21 the results were GC-B act -6, GC-A act 1, ADAM17 inh inactive, ADAM10 inh inactive, proKLK7 act 62*, KLK7 act conf 60* and EDANS-DABCYL int 72*.
`C[C@]12c3[nH]c4cc(-c5ccco5)ccc4c3CCN1C(=O)[C@@H](CC(=O)NCCC1=CCCCC1)C[C@@H]2C(=O)N1CCCCC1` gave GC-B act 1, GC-A act -6, ADAM17 inh -40, ADAM10 inh -155 and proKLK7 act -2.
Screening Cc1cccc(-n2c(SCC(=O)N3CCCC3)nc3n[nH]c(C)c3c2=N)c1 returned GC-B act -1, GC-A act 2, ADAM17 inh -3, ADAM10 inh 4, proKLK7 act 30*, KLK7 act conf 70*, EDANS-DABCYL int 43* and K7 EDANS ctr inactive.
For CC1(C)Cc2c(sc(NC(=O)c3ccc(S(=O)(=O)N4CCCC4)cc3)c2C#N)C(C)(C)N1 the results were GC-B act -1, GC-A act 2, ADAM17 inh -4, ADAM10 inh 4, proKLK7 act 38*, KLK7 act conf 141* and EDANS-DABCYL int 154*.
`CC(=O)OC[C@H]1O[C@@H](Oc2cc3ccc(=O)oc3cc2OC(C)=O)[C@H](OC(C)=O)[C@@H](OC(C)=O)[C@@H]1OC(C)=O` gave GC-B act -4, GC-A act 1, ADAM17 inh inactive, ADAM10 inh inactive, proKLK7 act 80*, KLK7 act conf 79* and EDANS-DABCYL int 78*.
`COc1cccc(OC)c1C1=CC(=O)C[C@H](c2ccc3c(c2)OCO3)C1` gave GC-B act 2, GC-A act 5, ADAM17 inh 0, ADAM10 inh -10 and proKLK7 act 1.
For CCn1c(Cc2ccccc2)nnc1SCC(=O)Nc1nc2ccccc2s1 the results were GC-B act -1, GC-A act -2, ADAM17 inh 3, ADAM10 inh 8 and proKLK7 act 0.
For O=C(OCC#CCSc1nnc(-c2cccc(F)c2)o1)c1ccc(F)cc1 the results were GC-B act -4, GC-A act -5, ADAM17 inh 1 and ADAM10 inh 11.
COc1cc(OC)c2c(N)c(C#N)c(C(F)(F)C(F)(F)F)nc2c1 was read as GC-B act -13, GC-A act -11, ADAM17 inh -41, ADAM10 inh -123 and proKLK7 act -1.
